Experimental data reported in PubChem BioAssay (NCI).
Compounds without any hit were thinned out: in the full panel of roughly 83,000, 20% have a hit.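 Values shown are percent growth following 48 h exposure of cells in 96-well plates to a single concentration of compound; below 10 was considered active.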 Activity calls are given as the source filed them.

What follows are molecules tested on UO-31 renal (assay: NCI-60 one-dose screen, 48 h (100 = growth as untreated, 0 = no growth, -100 = all killed)). Conditions: 10 µM.

SMILES | growth
O=C(NO)c1ccc(Cn2ccc3c(Nc4ccccc4)ncnc32)cc1 | 9.48% (active)
CC(=O)Nc1nc(-c2ccc(N3CCN(C)CC3)c(NS(=O)(=O)c3cccc4c(N(C)C)cccc34)c2)cs1 | 60% (inactive)
CCCCCCCCCCCCCCCCCCCC(=O)NCCc1c[nH]c2ccc(OC(=O)CCCC(=O)OCCOOCCOOCCOOCCOOCCOOCCOOCCOOCCOOCCOOCCOOCCOOCCOC)cc12 | 45.4% (inactive)
COC[C@@H](CC(C)C)N=C1NC(=O)/C(=C/c2ccc3ncsc3c2)N1 | -12.7% (active)
O=C(NC(=S)N1CCN(c2ncnc3c2cnn3-c2ccccc2)CC1)c1ccc(Cl)cc1 | 40% (inactive)

Each molecule was assayed on TK-10 renal in the same assay as above. Conditions: 10 µM.

SMILES | growth
CN1CCN(c2ccc(Nc3nc(NCCCNC(=O)c4ccc(F)cc4)c4sccc4n3)cc2)CC1 | 119% (inactive)
O=C(CS(=O)(=O)c1oc(-c2ccc(Cl)cc2)nc1S(=O)(=O)c1ccc(Cl)cc1)N1CCOCC1 | 16.5% (inactive)
COc1ccc(C(=O)NC(=S)N2CCN(c3ncnc4c3cnn4-c3ccccc3)CC2)cc1 | 101% (inactive)
COc1cccc(COc2ccc(/C=C3\Oc4cc(O)ccc4C3=O)cc2)c1 | 2.68% (active)
O=C(O)CCCCCCCCCCN1C(=O)/C(=C/c2cnc(-c3ccc(Cl)cc3)s2)SC1=S | 58.2% (inactive)
COc1cccc(C(N)=Nc2ccc(OCCCCCCn3cncn3)cc2)c1 | 64.3% (inactive)
CN(C)c1cccc2c(S(=O)(=O)Nc3cccc(-c4csc(NC(=O)CCCCCN5CCN(c6cc7c(cc6F)C(=O)N(C6CCC(=O)NC6=O)C7=O)CC5)n4)c3)cccc12 (stereo not drawn) | 97.4% (inactive)
Cc1ccc(C(C)C)cc1NC(=O)c1ccccc1O | 69.4% (inactive)
NC(=Nc1ccc(OCCCCCCCCn2ccnn2)cc1)c1ccccc1 | 70.9% (inactive)
O=c1[nH][nH]c(Nc2ccccc2)c1N=Nc1ccc(F)cc1 | 94.5% (inactive)
COc1ccc2[nH]c(O)c(N=NC(=O)c3cc(-c4ccc(C)cc4)nc4ccccc34)c2c1 | 117% (inactive)
CN1C(=O)/C(=C/c2nccs2)SC1=S | 162% (inactive)
CNC(=O)c1cc(-c2ccc(NC(=O)Nc3ccc(C)cc3)cc2)nc2cccnc12 | 108% (inactive)
CC(=O)NNc1ccc2nnc(-c3ccc(Br)cc3)n2n1 | 103% (inactive)
O=c1oc2ccc(-c3ccc(F)cc3F)cc2c(=O)n1-c1ccc(F)c(Cl)c1 | 11.9% (inactive)
CCN1CCN(c2ccc(NC(=O)Nc3ccc(-c4cc(C(=O)NC(C)C)c5ncccc5n4)cc3)cc2C(F)(F)F)CC1 | -92.7% (active)
COC(=O)C(Cc1ccc(O)c(O)c1)NC(=O)C(CSC/C=C(\C)CCCC(C)CCCC(C)CCCC(C)C)NC(C)=O (stereo not drawn) | 45.3% (inactive)
CN1CCN(c2ccc(Nc3nc(NCCCNC(=O)c4ccc(Cl)cc4)c4sccc4n3)cc2)CC1 | 115% (inactive)
CCCCCCCCCCCCCCCCCCCC(=O)NCCc1c[nH]c2ccc(O)cc12 | 118% (inactive)

SMILES | growth
CCCCCc1ccc(S(=O)(=O)N(C(C)=O)c2cc(-c3csc(N(C)C(C)=O)n3)ccc2N2CCN(C)CC2)cc1 | 76.7% (inactive)
COc1ccc2[nH]c(O)c(N=NC(=O)COc3ccc(NC(=O)Nc4ccc(Cl)cc4)cc3)c2c1 | 106% (inactive)
CCCCCCCCCCCCCCCCCCCC(=O)NCCc1c[nH]c2ccc(OC(=O)NOCCOCCOCCOCCOCCOCCOCCOCCOCCOCCOCCOCCOCCOCCOCCOCCOCCOCCOCCOCCOCCOCCOC)cc12 | 51.2% (inactive)
CC1(C)CC[C@]2(C(=O)N3CCOCC3)CC[C@]3(C)C(=CC[C@@H]4[C@@]5(C)CC[C@H](NCO)C(C)(C)[C@@H]5CC[C@]43C)[C@H]2C1 | -82% (active)
Cc1ccc(-c2cc(C(=O)N=Nc3c(O)[nH]c4ccc(Br)cc34)c3ccccc3n2)cc1 | 119% (inactive)
CCC(C)S(=O)(=O)c1oc(-c2ccc(C)cc2)nc1S(=O)(=O)c1ccccc1 (stereo not drawn) | -99.5% (active)
CCCCCc1ccc(S(=O)(=O)Nc2cc(-c3csc(N(C)C(C)=O)n3)ccc2N2CCN(C)CC2)cc1 | 47.3% (inactive)
C/C(=C\CC/C=C(\C)CC/C=C(\C)CC[C@@H](O)C(C)(C)O)CC/C=C(\C)CC[C@@H](O)C(C)(C)O | 64.6% (inactive)
CC(C)C(=O)Nc1ccc(C(=O)NC(=S)Nc2ccc(C(=O)O)cc2)cc1 | 101% (inactive)
CN1CCN(c2ccc(Nc3nc(N4CCN(S(=O)(=O)c5ccc(F)cc5)CC4)c4sccc4n3)cc2)CC1 | -77.9% (active)
O=C(Cn1cc(CSc2nnc3oc4ccccc4n23)nn1)Nc1ccc(Br)cc1 | 85.8% (inactive)
CC1(C)CC[C@]2(C(=O)NCCCNCCCCNCCCN)CC[C@]3(C)C(=CC[C@@H]4[C@@]5(C)Cc6c([nH]c7ccccc67)C(C)(C)[C@@H]5CC[C@]43C)[C@H]2C1 | 96.9% (inactive)
COc1ccc(CCN2C(=O)/C(=C/c3csc(C#N)n3)SC2=S)cc1 | 13.3% (inactive)
CC(=O)Nc1nc(-c2ccc(N3CCN(C)CC3)c(NS(=O)(=O)c3ccc(C(F)(F)F)cc3)c2)cs1 | 10.8% (inactive)
O=C(NO)c1ccc(Cn2ccc3c(Nc4ccccc4)ncnc32)cc1 | 2.65% (active)
CC(=O)Nc1nc(-c2ccc(N3CCN(C)CC3)c(NS(=O)(=O)c3cccc4c(N(C)C)cccc34)c2)cs1 | 84.3% (inactive)
CCCCCCCCCCCCCCCCCCCC(=O)NCCc1c[nH]c2ccc(OC(=O)CCCC(=O)OCCOOCCOOCCOOCCOOCCOOCCOOCCOOCCOOCCOOCCOOCCOOCCOC)cc12 | 120% (inactive)
COC[C@@H](CC(C)C)N=C1NC(=O)/C(=C/c2ccc3ncsc3c2)N1 | 27.8% (inactive)
O=C(NC(=S)N1CCN(c2ncnc3c2cnn3-c2ccccc2)CC1)c1ccc(Cl)cc1 | 109% (inactive)
